{"source": "PubChem BioAssay", "key": {"[1]": {"tested_on": "Plasmodium falciparum Sir2 (PF13_0152, Sir2A)", "experiment": "pfSir2 binders on small-molecule microarrays, primary screen, biochemical, small-molecule microarray, 635 nm fluorescence (AID 1098);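 also: score merges spot fluorescence intensity with its signal-to-noise ratio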", "conditions": "small-molecule microarray binding, fluorescence 635 nm; higher = more signal"}, "[2]": {"experiment": "small-molecule microarray binders of probe aDKK1, primary screen, biochemical, biotinylated probe, 635/667 nm fluorescence (AID 1099);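 also: score merges 667nm spot fluorescence with signal to noise across triplicate slides; reference of the scale not given here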", "conditions": "higher = more signal"}, "[3]": {"experiment": "small-molecule microarray binders of probe aCHRDL2, primary screen, biochemical, biotinylated probe, 635/667 nm fluorescence (AID 1100)", "conditions": "higher = more signal"}, "[4]": {"experiment": "splicing luciferase reporter signal modulators, primary screen, spliceosome inhibition project, cell-based, HEK293, splice +/- reporter (AID 1101);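 also: HEK293 cells carrying a splicing-competent luciferase reporter gene; test concentration not given here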", "conditions": "luminescence, 24 h, higher = more signal, called active from +8 up or from −8 down"}, "[5]": {"biological_target": "Fibroblast growth factor 10 (Homo sapiens) (UniProt O15520)", "sequence (O15520 whole entry, looked up)": "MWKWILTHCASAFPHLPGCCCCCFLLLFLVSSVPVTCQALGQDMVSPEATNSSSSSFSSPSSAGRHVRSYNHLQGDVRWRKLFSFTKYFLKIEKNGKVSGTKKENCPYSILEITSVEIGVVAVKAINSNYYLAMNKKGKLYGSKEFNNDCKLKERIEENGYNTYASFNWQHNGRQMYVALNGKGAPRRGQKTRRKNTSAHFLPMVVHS", "experiment": "FGF10 binders on small-molecule microarrays, primary screen, biochemical, small-molecule microarray, 635 nm fluorescence (AID 1102)", "conditions": "FGF10 binding, fluorescence 635 nm, higher = more signal"}, "[6]": {"tested_on": "glycogen synthase kinase-3 (GSK3A per assay name; protocol says GSK3B)", "experiment": "GSK3 binders on small-molecule microarrays, primary screen, biochemical, small-molecule microarray, 635 nm fluorescence, GSK3A (AID 1103); also: the record names both GSK3A and GSK3B", "conditions": "small-molecule microarray binding, fluorescence 635 nm; higher = more signal"}, "[7]": {"biological_target": "Epidermal growth factor receptor (Homo sapiens) (UniProt P00533)", "sequence (P00533 whole entry, looked up)": "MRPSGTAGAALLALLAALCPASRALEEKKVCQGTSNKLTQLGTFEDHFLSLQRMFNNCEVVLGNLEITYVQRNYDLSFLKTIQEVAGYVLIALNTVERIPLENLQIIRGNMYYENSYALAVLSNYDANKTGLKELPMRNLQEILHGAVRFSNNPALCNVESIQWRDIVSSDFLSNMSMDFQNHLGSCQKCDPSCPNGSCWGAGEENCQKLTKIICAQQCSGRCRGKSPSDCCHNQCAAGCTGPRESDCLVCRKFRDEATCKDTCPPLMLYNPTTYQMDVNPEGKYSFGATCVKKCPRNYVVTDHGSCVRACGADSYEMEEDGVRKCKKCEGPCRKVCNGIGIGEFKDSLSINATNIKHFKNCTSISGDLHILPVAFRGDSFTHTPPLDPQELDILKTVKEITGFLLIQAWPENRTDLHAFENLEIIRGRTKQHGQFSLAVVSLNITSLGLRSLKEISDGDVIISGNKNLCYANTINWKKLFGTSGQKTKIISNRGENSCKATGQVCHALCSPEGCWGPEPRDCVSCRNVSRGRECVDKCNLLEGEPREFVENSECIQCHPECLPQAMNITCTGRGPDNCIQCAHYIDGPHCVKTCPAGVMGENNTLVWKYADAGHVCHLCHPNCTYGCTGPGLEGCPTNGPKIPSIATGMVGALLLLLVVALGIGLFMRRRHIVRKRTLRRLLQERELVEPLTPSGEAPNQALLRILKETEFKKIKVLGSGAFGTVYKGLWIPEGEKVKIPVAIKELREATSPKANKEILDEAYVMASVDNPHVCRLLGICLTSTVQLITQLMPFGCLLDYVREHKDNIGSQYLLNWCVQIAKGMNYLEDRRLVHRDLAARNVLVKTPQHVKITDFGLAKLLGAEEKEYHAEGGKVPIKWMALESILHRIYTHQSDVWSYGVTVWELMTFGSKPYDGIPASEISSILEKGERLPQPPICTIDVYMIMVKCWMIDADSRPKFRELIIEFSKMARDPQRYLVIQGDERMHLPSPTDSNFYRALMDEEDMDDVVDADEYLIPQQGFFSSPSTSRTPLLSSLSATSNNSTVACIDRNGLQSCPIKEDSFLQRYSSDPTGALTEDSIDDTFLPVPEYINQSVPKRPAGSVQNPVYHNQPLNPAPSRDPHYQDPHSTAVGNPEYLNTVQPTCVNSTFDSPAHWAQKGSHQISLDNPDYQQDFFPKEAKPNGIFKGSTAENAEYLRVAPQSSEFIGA", "experiment": "EGFR binders on small-molecule microarrays, primary screen, biochemical, small-molecule microarray, 635 nm fluorescence (AID 1104);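 also: score merges 667 nm emission intensity with spot signal to noise over triplicate slides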", "conditions": "EGFR binding, higher = more signal"}, "[8]": {"biological_target": "Follistatin-related protein 3 (Homo sapiens) (UniProt O95633)", "sequence (O95633 whole entry, looked up)": "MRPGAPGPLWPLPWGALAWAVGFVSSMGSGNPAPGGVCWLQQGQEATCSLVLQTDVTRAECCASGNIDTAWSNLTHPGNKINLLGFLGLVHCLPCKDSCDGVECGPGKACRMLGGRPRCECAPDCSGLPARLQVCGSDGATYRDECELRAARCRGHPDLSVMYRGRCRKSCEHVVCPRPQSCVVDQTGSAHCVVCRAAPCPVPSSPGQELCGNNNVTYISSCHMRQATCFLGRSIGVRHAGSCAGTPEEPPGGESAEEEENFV", "experiment": "FSTL3 binders on small-molecule microarrays, primary screen, biochemical, small-molecule microarray, 635 nm fluorescence (AID 1105);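 also: score merges emission near 667 nm and signal to noise per printed spot across three slides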", "conditions": "FSTL3 binding, higher = more signal"}, "[9]": {"biological_target": "Dickkopf-related protein 1 (Homo sapiens) (UniProt O94907)", "sequence (O94907 whole entry, looked up)": "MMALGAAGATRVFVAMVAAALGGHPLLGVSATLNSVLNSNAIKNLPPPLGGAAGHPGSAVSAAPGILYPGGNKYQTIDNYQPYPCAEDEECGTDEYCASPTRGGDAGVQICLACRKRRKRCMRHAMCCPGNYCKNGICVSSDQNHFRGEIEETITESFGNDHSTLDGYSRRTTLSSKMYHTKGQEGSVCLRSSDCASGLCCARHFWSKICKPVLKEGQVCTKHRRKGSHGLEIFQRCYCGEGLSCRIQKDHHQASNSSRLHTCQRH", "experiment": "DKK1 binders on small-molecule microarrays, primary screen, biochemical, small-molecule microarray, 635 nm fluorescence scan (AID 1106);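 also: score merges emission near 667 nm with signal to noise over three replicate slides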", "conditions": "DKK1 binding, higher = more signal"}, "[10]": {"tested_on": "Inhibin beta A chain (activin A)", "experiment": "INHBA (activin A) binders on microarrays, primary screen, biochemical, small-molecule microarray, 635 nm fluorescence scan (AID 1107);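 also: mouse activin A protein probed at 4.33 µg/mL on printed slides; score merges bound-protein fluorescence near 667 nm with spot signal-to-noise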", "conditions": "small-molecule microarray binding, higher = more signal"}}, "note": "Calls of active or inactive are those of the source.", "data": [{"smiles": "C=CCC(OC(C)=O)[C@@H]1[C@@H](N(Cc2ccc(-c3ccccc3)cc2)C(=O)Cc2ccc(F)cc2)c2cc(OCCCO)ccc2N1C(=O)c1ccc(-c2ccccc2)cc1", "note": "(stereo not given in full)", "values": [{"measurement": "composite z-score", "setting": "[1]", "result": 0.152}, {"measurement": "composite z-score", "setting": "[2]", "result": -0.0501}, {"measurement": "composite z-score", "setting": "[3]", "result": 0.216}, {"measurement": "z-score", "setting": "[4]", "result": "-2.23 (inactive)"}, {"measurement": "composite z-score", "setting": "[5]", "result": 0.152}, {"measurement": "composite z-score", "setting": "[6]", "result": -1.02}, {"measurement": "composite z-score", "setting": "[7]", "result": -0.376}, {"measurement": "composite z-score", "setting": "[8]", "result": 0.268}, {"measurement": "composite z-score", "setting": "[9]", "result": -0.282}, {"measurement": "composite z-score", "setting": "[10]", "result": 0.778}]}, {"smiles": "C=C[C@H](COC(C)=O)N(C(=O)OC(C)(C)C)S(=O)(=O)c1ccc(Br)cc1", "values": [{"measurement": "composite z-score", "setting": "[1]", "result": 0.0995}, {"measurement": "composite z-score", "setting": "[2]", "result": 1.29}, {"measurement": "composite z-score", "setting": "[3]", "result": 0.639}, {"measurement": "z-score", "setting": "[4]", "result": "0.353 (inactive)"}, {"measurement": "composite z-score", "setting": "[5]", "result": 0.619}, {"measurement": "composite z-score", "setting": "[6]", "result": 0.484}, {"measurement": "composite z-score", "setting": "[7]", "result": 0.517}, {"measurement": "composite z-score", "setting": "[8]", "result": 0.507}, {"measurement": "composite z-score", "setting": "[9]", "result": 0.717}, {"measurement": "composite z-score", "setting": "[10]", "result": 0.838}]}, {"smiles": "O=C1OCCC/C=C\\[C@H]2OC34C=CCN(Cc5ccccc5)C(=O)[C@H]3N(CCCCCCO)C(=O)[C@@H]4C12", "note": "(stereo not given in full)", "values": [{"measurement": "composite z-score", "setting": "[1]", "result": -0.0862}, {"measurement": "composite z-score", "setting": "[2]", "result": 0.227}, {"measurement": "composite z-score", "setting": "[3]", "result": 0.932}, {"measurement": "z-score", "setting": "[4]", "result": "-0.286 (inactive)"}, {"measurement": "composite z-score", "setting": "[5]", "result": -0.942}, {"measurement": "composite z-score", "setting": "[6]", "result": -0.457}, {"measurement": "composite z-score", "setting": "[7]", "result": -1.69}, {"measurement": "composite z-score", "setting": "[8]", "result": -1.27}, {"measurement": "composite z-score", "setting": "[9]", "result": -1.69}, {"measurement": "composite z-score", "setting": "[10]", "result": -0.546}]}, {"smiles": "O=C1[C@H]2C=C(Br)[C@H](C[C@@H]2c2ccccc2)[C@@]12CO2", "values": [{"measurement": "composite z-score", "setting": "[1]", "result": -0.0067}, {"measurement": "composite z-score", "setting": "[2]", "result": -0.217}, {"measurement": "composite z-score", "setting": "[3]", "result": -0.261}, {"measurement": "z-score", "setting": "[4]", "result": "0.723 (inactive)"}, {"measurement": "composite z-score", "setting": "[5]", "result": 0.774}, {"measurement": "composite z-score", "setting": "[6]", "result": 0.381}, {"measurement": "composite z-score", "setting": "[7]", "result": 0.513}, {"measurement": "composite z-score", "setting": "[8]", "result": 0.733}, {"measurement": "composite z-score", "setting": "[9]", "result": 0.765}, {"measurement": "composite z-score", "setting": "[10]", "result": 0.648}]}, {"smiles": "COCCOC(=O)N1C(=O)[C@@]2(c3cc(C#CCCO)ccc31)[C@H](C(=O)N1CCc3cc(OC)c(OC)cc3C1)[C@H]1C(=O)O[C@H](c3ccccc3)[C@H](c3ccccc3)N1[C@@H]2c1ccc(O)cc1", "values": [{"measurement": "composite z-score", "setting": "[1]", "result": 1.58}, {"measurement": "composite z-score", "setting": "[2]", "result": 0.0869}, {"measurement": "composite z-score", "setting": "[3]", "result": 0.43}, {"measurement": "z-score", "setting": "[4]", "result": "-0.341 (inactive)"}, {"measurement": "composite z-score", "setting": "[5]", "result": 1.06}, {"measurement": "composite z-score", "setting": "[6]", "result": 1.29}, {"measurement": "composite z-score", "setting": "[7]", "result": 0.413}, {"measurement": "composite z-score", "setting": "[8]", "result": 0.81}, {"measurement": "composite z-score", "setting": "[9]", "result": 0.547}, {"measurement": "composite z-score", "setting": "[10]", "result": -0.132}]}, {"smiles": "O=C1NC(=O)C2C1C=CC(C(O)c1cccc3ccccc13)N2Nc1ccccn1", "note": "(stereo not given)", "values": [{"measurement": "composite z-score", "setting": "[1]", "result": 0.621}, {"measurement": "composite z-score", "setting": "[2]", "result": 0.103}, {"measurement": "composite z-score", "setting": "[3]", "result": 0.15}, {"measurement": "z-score", "setting": "[4]", "result": "1.03 (inactive)"}, {"measurement": "composite z-score", "setting": "[5]", "result": 0.522}, {"measurement": "composite z-score", "setting": "[6]", "result": 0.233}, {"measurement": "composite z-score", "setting": "[7]", "result": 0.688}, {"measurement": "composite z-score", "setting": "[8]", "result": 0.857}, {"measurement": "composite z-score", "setting": "[9]", "result": 0.31}, {"measurement": "composite z-score", "setting": "[10]", "result": 0.924}]}, {"smiles": "C=CCOC(=O)[C@@H]1[C@H]2C(=O)O[C@H](c3ccccc3)[C@H](c3ccccc3)N2[C@H](c2ccc(OCCOC(=O)[C@@H]3C[C@@H]4C(=O)N[C@@H](Cc5ccccc5)C(=O)N4[C@@H]3c3ccc(O)cc3)cc2)[C@@]12C(=O)Nc1ccc(I)cc12", "values": [{"measurement": "composite z-score", "setting": "[1]", "result": 1.46}, {"measurement": "composite z-score", "setting": "[2]", "result": -0.191}, {"measurement": "composite z-score", "setting": "[3]", "result": -0.35}, {"measurement": "z-score", "setting": "[4]", "result": "-1.17 (inactive)"}, {"measurement": "composite z-score", "setting": "[5]", "result": 1.16}, {"measurement": "composite z-score", "setting": "[6]", "result": 1.19}, {"measurement": "composite z-score", "setting": "[7]", "result": 0.711}, {"measurement": "composite z-score", "setting": "[8]", "result": 1.38}, {"measurement": "composite z-score", "setting": "[9]", "result": 1.03}, {"measurement": "composite z-score", "setting": "[10]", "result": 0.518}]}, {"smiles": "C=CCNC(=O)[C@@H]1[C@H]2C(=O)O[C@H](c3ccccc3)[C@H](c3ccccc3)N2[C@H](c2ccc(OCCO)cc2)[C@@]12C(=O)Nc1ccc(C#CCCO)cc12", "values": [{"measurement": "composite z-score", "setting": "[1]", "result": 1.7}, {"measurement": "composite z-score", "setting": "[2]", "result": -0.0674}, {"measurement": "composite z-score", "setting": "[3]", "result": 0.456}, {"measurement": "z-score", "setting": "[4]", "result": "-1.09 (inactive)"}, {"measurement": "composite z-score", "setting": "[5]", "result": 1.22}, {"measurement": "composite z-score", "setting": "[6]", "result": 1.27}, {"measurement": "composite z-score", "setting": "[7]", "result": 0.652}, {"measurement": "composite z-score", "setting": "[8]", "result": 1.42}, {"measurement": "composite z-score", "setting": "[9]", "result": 1.12}, {"measurement": "composite z-score", "setting": "[10]", "result": 1.26}]}]}
